Assay outcomes: PubChem BioAssay, National Center for Advancing Translational Sciences (NCATS)
A selection: hits, their analogues and other compounds. The true share with any hit is near 21%.
DT40 TDP1 no CPT: qHTS for Inhibitors of human tyrosyl-DNA phosphodiesterase 1 (TDP1): qHTS in cells in absence of CPT; DT40 Tdp1-/- hTDP1 cells, no CPT, ATP luminescence, 48 h; Potency, µM (top dose mostly 46.2 µM), inactives show at the highest dose activity change, negative = growth inhibition, most hits filed as inhibitors; 15% of 420,000 active; AID 686978, 2013; note: potency is the fitted concentration of half-maximal effect; nearly all actives have a fitted effect of over 55% in size
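Luminescent ATP content (CellTiter-Glo) served as the growth readout. Knockout chicken DT40 cells expressing human TDP1 were exposed to compounds without camptothecin for a minimum 48 hr at 37 °C.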
ELG1 DNA repair: inhibitors of ELG1-dependent DNA repair in HEK293T cells; HEK293T ELG1-luciferase reporter, luminescence, 16 h; DNA damage induced by 5-fluorouridine; AID 504467; Potency, µM (top dose mostly 46.1 µM), without a hit: at the top dose activity change, negative = inhibition, hits mostly inhibitors; 2.3% of 330,000 active; note: potency is the fitted concentration of half-maximal effect; nearly all actives have a fitted effect of over 55% in size
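Quantitative HTS, concentration-response format. 2,000 cells/well co-treated with 5-fluorouridine and compound, 16 hr in 5% CO2 at 37 °C; ONE-Glo luminescence read after 30 min.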
RORg inh: ROR gamma (mouse) transcription inhibition. 5.4% of 310,000 active. P51450. Potency, µM (highest dose often 53.6 µM), for inactives: at the top dose activity change, negative = inhibition, usual class: inhibitors. Drosophila S2 Gal4-RORgamma UAS-luciferase reporter, 20 h; note: potency is the fitted concentration of half-maximal effect; nearly all actives have a fitted effect of over 60% in size
Target sequence (P51450 whole entry, looked up, the tested form may be a part): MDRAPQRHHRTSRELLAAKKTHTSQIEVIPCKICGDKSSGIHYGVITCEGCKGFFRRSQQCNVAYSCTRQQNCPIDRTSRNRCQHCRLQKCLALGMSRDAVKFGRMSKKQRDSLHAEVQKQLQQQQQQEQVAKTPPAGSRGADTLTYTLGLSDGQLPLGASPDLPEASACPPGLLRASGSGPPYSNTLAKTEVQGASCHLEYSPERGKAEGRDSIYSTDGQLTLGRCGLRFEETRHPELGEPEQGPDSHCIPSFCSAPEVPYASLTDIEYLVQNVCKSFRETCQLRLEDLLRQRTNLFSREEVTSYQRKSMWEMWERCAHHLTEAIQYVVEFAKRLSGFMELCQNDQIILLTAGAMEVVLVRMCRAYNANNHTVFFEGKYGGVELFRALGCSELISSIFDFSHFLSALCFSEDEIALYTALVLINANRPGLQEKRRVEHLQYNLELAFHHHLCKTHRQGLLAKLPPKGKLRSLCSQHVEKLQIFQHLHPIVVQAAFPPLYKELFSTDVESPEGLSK
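Schneider cells (Drosophila), stable Gal4 DBD–ROR gamma + UAS-luc; 1 hr cmpd preincubation; Cu2+ induction 700 uM final; 20 hr ambient; luminescence.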
IL-1B inflam inh: inflammasome signaling inhibition, IL-1 beta readout | THP-1 LPS/ATP IL-1B secretion, AlphaLISA, 16 h; stronger effect = lower value | AID 743279 | activity change, % at 57.5 µM | 4.7% of 360,000 active; in the data active = activity change below about -50%; inconclusive = mostly about -30% to -49%
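THP-1 cells pretreated 1 hr with compounds (up to 57.5 uM final), then stimulated with LPS (250 ng/mL final) plus ATP (1.25 mM final); secreted IL-1B measured by AlphaLISA after 16 hr, decreased signal indicating inhibition.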
DT40 TDP1 CPT: growth inhibition of DT40 Tdp1-/-;hTDP1 cells with camptothecin (screen for TDP1 inhibitors); Potency, µM (titrated, usually from 46.2 µM), without a hit: top-dose activity change, negative = growth inhibition, most hits filed as inhibitors; chicken DT40 Tdp1-/-;hTDP1 cells + 20 nM CPT, ATP luminescence, 48 h; 12% of 420,000 active; note: potency is the fitted concentration of half-maximal effect; nearly all actives have a fitted effect of over 55% in size
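Cell growth measured by CellTiter-Glo luminescence after a minimum 48 h, 37 C compound exposure with 20 nM CPT in Tdp1-knockout DT40 cells stably expressing hTDP1, seeded 400/well; qHTS titration format.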
Gal4-VP16 FLuc: inhibits Gal4-VP16 luciferase reporter, ROR gamma counter-screen; AID 2546; Potency, µM (top dose mostly 53.6 µM), for inactives: at the top dose activity, negative = inhibition, hits mostly inhibitors; 3.5% of 310,000 active; Drosophila S2 Gal4-VP16 UAS-luciferase, luminescence, 20 h;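 note: Gal4-VP16 expression switched on by copper sulfate through the metallothionein promoter; potency is the fitted concentration of half-maximal effect; nearly all actives have a fitted effect of over 50% in size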
* = called active by the depositor; ? = inconclusive; / = no result shown; [ ] = remark or other dose. Unless noted, calls come from the whole dose curve; as a rule, active = well fitted curve in the direction sought with a large enough effect; inconclusive = small, poorly fitted or top-dose-only effect, or another doubt; inactive = no such curve, though single readings can be large; an effect the other way counts as inactive or inconclusive. % is set by controls: 0 for no effect and ±100 for the full control effect.

SMILES | DT40 TDP1 no CPT | ELG1 DNA repair | RORg inh | IL-1B inflam inh | DT40 TDP1 CPT | Gal4-VP16 FLuc
CCCc1cc(=O)[nH]c2nnc(SCC(=O)NCc3ccc4c(c3)OCO4)n12 | 17% | 27% | / | -5 | -8% | /
CCC(=O)Nc1ccccc1-c1nnn(CC(=O)N2c3ccccc3CC2C)n1 (configuration not stated) | -22% | -21% | 21% | -6 | ? | 1%
CCN(CC)CCSc1nnc2c3ccccc3n(Cc3ccccc3)c2n1 | 16µM* | ? | -43% | -15 | 23µM* | -10%
CCOC(=O)C1=C(C)NC(=O)NC1/C(C)=C/c1ccccc1 (configuration not stated) | ? | 0% | 37% | -7 | -9% | -8%
COc1ccc(-c2csc(C(C)(O)c3ccc(OC)cc3)n2)cc1 (configuration not stated) | ? | / | / | 45 | 15µM* | /
COC(=O)C1=C(C)N(Cc2ccccc2)C(=NCc2cc(OC)c(OC)c(OC)c2)N[C@H]1c1ccc(Br)cc1 | 18µM* | 6% | 37% | ? | 13µM* | -8%
Cc1ccn(CCC(=O)N2CCCC(N3CCN(c4ccccc4C)CC3)C2)n1 (configuration not stated) | ? | / | / | 25 | ? | /
CC1(C(=O)N2CCN(c3ccc([N+](=O)[O-])cc3)CC2)CC1(Cl)Cl (configuration not stated) | ? | ? | ? | -11 | ? | 12%
COC(=O)CC1Oc2ccccc2N(Cc2ccc(C)cc2)C1=O (configuration not stated) | 26µM* | ? | -4% | 30 | 16µM* | -21%
CCc1nc2c(OCc3cc(Cl)cc(Cl)c3)cccn2c1N(C)C(=O)c1cccc(OC)c1 | ? | / | / | -56* | ? | /
COC(=O)C1=C(C(=O)OC)[C@@H]2N(C)c3ccccc3[C@@]23C[C@@H](CO)N(C(=O)C2CCC2)C3=N1 | -13% | / | / | -24 | -2% | /
COc1ccc(C2CC(=O)c3c([nH]c(C(=O)OC4CCC(C)CC4)c3C)C2)cc1OC (configuration not stated) | -14% | / | / | / | ? | /
O=C(NCc1ccc2c(c1)OCO2)C12CN(Cc3ccccc3)CC1C(c1cccc([N+](=O)[O-])c1)=NO2 (configuration not stated) | ? | ? | -9% | ? | ? | 20%
COc1cc(-c2cc(=O)c3c(O)cc(O)cc3o2)ccc1O | ? | ? | 9% | -64* | 21µM* | 5%
O=C(Cc1ccc(-c2ccccc2)cc1)NCc1ccccc1 | 0.46µM* | 24% | 8%[10 µM] | 4 | 0.52µM* | 3%
COc1ccc([C@@H]2C[C@H]3[C@@H](CN2S(=O)(=O)c2ccccc2)C(=O)C[C@@H](c2ccc(OC)cc2)N3S(=O)(=O)c2ccccc2)cc1 | 3% | / | / | 9 | -15% | /
O[C@@H]1CN(CC2CCCCC2)[C@@H](c2ccc(Cl)cc2)C[C@H]1n1cc(C2CC2)nn1 | 23µM* | / | / | -51* | ? | /
COc1ccc(CCNC(=O)c2cc(-c3ccc(C)cc3O)n[nH]2)cc1OC | 21µM* | -25% | -14% | 10 | ? | 1%
C[C@H]1CN([C@@H](C)CO)C(=O)CCCn2nncc2CO[C@@H]1CN(C)C(=O)c1ccncc1 | -2% | / | / | -17 | 14% | /
CCCc1cc(CN(C)C(=O)c2ccc(OC3CCN(C(C)=O)CC3)c(OC)c2)[nH]n1 | -4% | / | / | 13 | -15% | /
CC(C)(C)c1ccc(NC(=O)Nc2ccc(F)cc2)cc1 | 6.5µM* | ? | 59% | ? | 5.2µM* | -18%
COc1cc(SC)ccc1C(=O)NCCOc1ccc(F)cc1 | 16µM* | ? | ? | -7 | ? | 1%
Cc1cn2c(=O)c(S(=O)(=O)Nc3ccc(OC(F)(F)F)cc3)c(C)nc2s1 | 23µM* | / | / | / | 21µM* | /
Cc1cc(Br)cn2c(Cc3ccsc3)c(-c3ccc(F)cc3)nc12 | 15µM* | / | / | 74 | -24% | /
